# Source: PubChem BioAssay AID2081 (NMMLSC, 2009)
# Unmarked numbers belong to inactive results. The rule behind the calls is not given here.
# Molecular target: Bcl-2-like protein 2 (Homo sapiens) (UniProt Q92843)
# Assay: Bcl-W/Bim complex disruptors – biochemical, multiplexed, bead-based flow cytometry, HTS hits, confirmation (AID 2081)
# Conditions: Bim-Bcl-W binding displacement; series mostly up to 100 µM; inhibition of binding: at the top concentration
# Bcl-2-like protein 2 (Homo sapiens), sequence (Q92843 whole entry, looked up): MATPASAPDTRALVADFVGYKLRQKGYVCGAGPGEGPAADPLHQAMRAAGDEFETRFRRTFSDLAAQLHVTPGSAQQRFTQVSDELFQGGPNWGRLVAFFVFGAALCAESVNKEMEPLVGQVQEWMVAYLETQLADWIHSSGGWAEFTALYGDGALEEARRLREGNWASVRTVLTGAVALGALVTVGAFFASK
row,SMILES,inhibition of binding
1,S=c1[nH]cc(-c2ccccc2)n1-c1ccccc1,-0.382
2,C=CS(=O)(=O)c1sc(Cl)c(N2CCOCC2)c1[N+](=O)[O-],19.6
3,COc1cc(CNc2ccc3[nH]c(=O)[nH]c3c2)cc(Br)c1OCC(=O)NC(C)(C)C,12.4
4,COc1ccc(N2C(=O)C(Cl)=C(Oc3cccc(OC)c3)C2=O)cc1,-0.374
5,O=C1/C(=C\c2ccco2)NC(=S)N1c1ccccc1,12.3
6,CCN1C(=O)/C(=C\C=C2/C=CC=CN2CC)SC1=S,5.54
7,Cc1ccc(-c2cc(C(=O)Nc3nccs3)c3ccccc3n2)o1,7.16
8,O=c1c2c(n3nnnc3n1Cc1ccccc1)-c1ccccc1CC21CCCC1,6.66
9,CCN(CC)c1ccc(NC(=O)COc2ccccc2C)cc1S(=O)(=O)Nc1ccccc1OC,-2.83
